# Hits are enriched below; roughly 1.6% of the tested compounds scored in any of these assays.
# KCNQ2 block – KCNQ2 (rat) channel inhibition | B-score at 10 µM | AID 2156 | 310,000 compounds, 1.1% hits | CHO-K1 KCNQ2, FluxOR thallium flux, 20 min; hits give low values;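 active = fluorescence ratio B-score at most minus 3 library SDs, with starting brightness B-score within 2 library SDs, cut at about -5.5 in these data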
# KCNQ2 pot – enhances the rat KCNQ2 potassium channel; B-score at 10 µM; 310,000 compounds, 0.54% hits; CHO-K1 KCNQ2, FluxOR thallium flux fluorescence; hits give high values;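 active = fluorescence ratio B-score at least 3 SD of library B-scores, with initial fluorescence B-score within 3 of them, cut at about 5.3 in these data; same plate scores as AID 2156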;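 note: B-score of peak minus minimum over baseline fluorescence ratio after K+ and Tl+ stimulus; positive B-score means potentiation of KCNQ2 with more thallium influx and brighter signal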
# Kir21 conf inh – confirmation of mouse Kir2.1 potassium channel inhibitors. shares compounds with KCNQ2 pot. Kir2.1-expressing cells, FluxOR thallium flux fluorescence; hits give low values. Tl flux remaining, % of negative control (hits give low values), % at 10 µM. 2,300 compounds, 41% hits. AID 2032;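 active = Primary-screen hit whose thallium flux fell at least 3 control SD below untreated wells in both duplicates, with normal baseline fluorescence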;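 note: 0% = blank wells without stimulus and 100% = stimulated no-compound controls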
# Target sequence (P35561 whole entry, looked up): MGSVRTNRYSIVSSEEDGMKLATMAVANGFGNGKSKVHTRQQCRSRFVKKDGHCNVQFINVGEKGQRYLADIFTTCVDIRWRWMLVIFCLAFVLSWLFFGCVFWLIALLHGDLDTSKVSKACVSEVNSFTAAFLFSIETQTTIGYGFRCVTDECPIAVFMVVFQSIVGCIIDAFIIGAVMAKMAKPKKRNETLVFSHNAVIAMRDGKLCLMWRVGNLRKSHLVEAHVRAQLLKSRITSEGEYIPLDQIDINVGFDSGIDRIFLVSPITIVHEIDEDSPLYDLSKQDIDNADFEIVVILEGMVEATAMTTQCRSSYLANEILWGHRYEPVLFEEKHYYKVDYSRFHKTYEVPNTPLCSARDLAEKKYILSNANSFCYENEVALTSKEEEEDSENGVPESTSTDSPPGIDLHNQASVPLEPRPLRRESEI
# HEK293 Tl flux – parental HEK293 activity in Kir2.1 inhibitor counter-screen; shares compounds with KCNQ2 pot; parental HEK293 cells, FluxOR thallium flux fluorescence; 0% = unstimulated blank wells; FluxOR signal as % of negative control (100 = no effect), % at 10 µM; 2,300 compounds, 19% hits; AID 2105;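 active = dye signal at least 3 control SD above or below untreated wells in both duplicates, raw fluorescence within 3, either direction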;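 note: percent is based on the flux ratio of peak minus minimum fluorescence over baseline F0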
# CHO-K1 ctr – parental CHO-K1 activity in KCNQ2 potentiator counter-screen; shares compounds with KCNQ2 pot; parental CHO-K1 cells, FluxOR thallium flux fluorescence; zero = vehicle mean+3SD, 100% = vehicle-minus-blank window; activity increase over 3SD of controls, % at 10 µM; 1,200 compounds, 43% hits;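 active = signal rise of at least 3 SD above the untreated control mean, in both duplicate wells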;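 note: counter screen of KCNQ2 potentiator hits so any rise reflects channel-independent effects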
# KCNQ1 pot spec – tests whether KCNQ2 potentiators also act on human KCNQ1 | shares compounds with KCNQ2 pot | CHO KCNQ1 stable, FluxOR thallium flux fluorescence; beyond 3SD, as % of vehicle-control signal | activation over 3SD threshold, % at 10 µM | 1,200 compounds, 28% hits | AID 2283;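 active = fluorescence ratio rise of at least 3 SD of vehicle wells above their mean, in both replicate wells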;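 note: 0% = vehicle mean plus 3 SD and 100% = vehicle minus unstimulated blank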
# KCNQ2 pot conf – rat KCNQ2 channel potentiator confirmation. shares compounds with KCNQ2 pot. CHO-KCNQ2 cells, FluxOR thallium flux fluorescence. potentiation, less the hit threshold, % at 10 µM. 1,200 compounds, 68% hits. AID 2287;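 active = fluorescence ratio rising 3 SD or more over the vehicle control mean in both replicates, plus primary screen hit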;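 note: peak minus minimum thallium fluorescence divided by baseline after K/Tl stimulus; 0% = vehicle mean plus 3 SD and 100% = vehicle minus unstimulated blank difference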
# Kir2-1 sel – tests whether KCNQ2 potentiators also affect mouse Kir2.1. shares compounds with KCNQ2 pot. HEK293 Kir2.1, FluxOR thallium flux fluorescence. activity over 3SD threshold, % at 10 µM. 1,200 compounds, 2% hits;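 active = fluorescence ratio rise of at least 3 SD above the vehicle-control mean, seen in both replicates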;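 note: 0% = vehicle mean plus 3 SD and 100% = vehicle minus no-stimulus blank window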
# KCNQ2 W236L MoA – KCNQ2 potentiators acting on retigabine-insensitive rat KCNQ2 W236L mutant. shares compounds with KCNQ2 pot. CHO KCNQ2-W236L, automated patch clamp current. current increase over 3SD of negative controls (%), hits give high values, % at 25 µM. 940 compounds, 10% hits. AID 2558;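 active = current increase at least 3 SD of the untreated controls above them in both duplicate recordings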
# Numbers without * were called inactive; i = inactive; . = no result given.
SMILES,KCNQ2 block,KCNQ2 pot,Kir21 conf inh,HEK293 Tl flux,others
Cc1cccc(C(=O)Nc2ccc(C(=O)N3CCCCC3C)cc2)c1 (centres undefined),i,.,.,.,
C=CCN1C(=O)c2ccccc2NC1c1cc(Br)cs1 (centres undefined),i,.,.,.,
CN(C)C(=O)COC(=O)[C@H](Cc1ccccc1)NC(=O)c1ccco1,i,.,.,.,
CCOC(=O)N1CC=C2C(C#N)=C(N)C(C#N)(C#N)[C@H](c3cccs3)C2C1 (some centres undefined),i,.,.,.,
CCOC(=O)c1c(-c2cccs2)csc1NC(=O)CCCC(=O)O,i,0.46,.,.,
CC1=C(C(=O)OC2CCCCC2)C(c2ccc(N(C)C)cc2)NC(=O)N1 (centres undefined),i,.,.,.,
CC1CCc2c(sc(NC(=O)c3ccco3)c2C(=O)O)C1 (centres undefined),i,1.6,.,.,
CC(C)CNC(=O)c1ccccc1NC(=O)CN(c1ccccc1)S(=O)(=O)N(C)C,i,.,.,.,
Cc1ccc(C(=O)CCC(=O)Nc2ccccc2C)c(C)c1,i,1.6,.,.,
COc1ccc(OC)c(C(=O)NC(CC(N)=O)c2ccc(NCC3CC3)c([N+](=O)[O-])c2)c1 (centres undefined),i,.,.,.,
Cc1ccnc(NC(=O)c2cccc(S(=O)(=O)NCc3ccccc3)c2)c1,i,.,.,.,
CC(Cc1ccc(O)c(O)c1)C(C)Cc1ccc(O)c(O)c1 (centres undefined),i,.,18%*,56%*,
O=C(/C=C/c1ccc([N+](=O)[O-])cc1)/C=C/c1ccco1,-6.1*,-6.1,i,i,
c1ccc(-c2n[nH]c(-c3ccccn3)n2)nc1,i,0.82,.,.,
Cc1ccc(-c2nc3c(Cl)cc(Cl)cc3c(=O)n2O)cc1,i,17*,i,542%*,CHO-K1 ctr=4.1*;KCNQ1 pot spec=2.4*;KCNQ2 pot conf=102*;Kir2-1 sel=0.8*;KCNQ2 W236L MoA=i
CCCN1CC=C2C(C#N)=C(N)C(C#N)(C#N)C(c3cccc(OC)c3OC)C2C1 (centres undefined),i,.,.,.,
CC(C)n1c(SCC(=O)Nc2nncs2)nnc1-c1ccco1,i,1.7,.,.,
CCC(CC)C1C(C#N)=C(N)Oc2cc(C)oc(=O)c21 (centres undefined),i,0.34,.,.,
COC(=O)c1cn(CCOc2ccccc2)c2ccccc12,i,.,.,.,
CC(C)(C)OC(=O)NCCc1nnc(SCc2ccc(Cl)cc2Cl)o1,-5.9*,-5.9,34%*,i,
CCN(c1cccc(C)c1)S(=O)(=O)c1cc2c3c(c1)CCC(=O)N3CCC2,i,.,i,i,
Cc1nnnn1/C(=C\c1ccccc1)C(=O)OCC(=O)Nc1ccc(Cl)cc1F,i,.,i,i,
Cc1cccc2nc(CNC(=O)CC3C(=O)NCCN3Cc3cccc(F)c3)cn12 (centres undefined),i,0.26,.,.,
O=S(=O)(/N=C(/Nc1cccc2ccccc12)c1ccccc1)c1ccc(F)cc1,i,.,.,.,
O=S(=O)(Nc1ccccc1N1CCOCC1)c1ccc(F)c(Cl)c1,i,.,46%*,i,
SMILES,KCNQ2 block,KCNQ2 pot,Kir21 conf inh,HEK293 Tl flux,others
Cc1ccc(C)c(CN2CCC(CNC(=O)Nc3cccc(Cl)c3C)CC2)c1,i,5.3*,i,i,CHO-K1 ctr=-1;KCNQ1 pot spec=-14;KCNQ2 pot conf=0;Kir2-1 sel=-46;KCNQ2 W236L MoA=i
CC(=O)/C=C/n1c(=S)oc2ccccc21,i,5.4*,i,i,CHO-K1 ctr=-4;KCNQ1 pot spec=-10;KCNQ2 pot conf=-12;Kir2-1 sel=-31
CC(C)c1ccc(S(=O)(=O)NCc2ccc3c(c2)OCO3)cc1,i,.,.,.,
COc1cc(C(C)=O)ccc1OCC(=O)N(CCC1=CCCCC1)c1c(N)n(Cc2ccccc2)c(=O)[nH]c1=O,i,1.4,.,.,
O=C(COC(=O)c1ccccc1C(=O)c1ccc(Cl)cc1)NCCc1ccccc1,i,.,.,.,
CN(C(=O)COC(=O)c1cc(S(=O)(=O)N2CCOCC2)ccc1F)C1CCS(=O)(=O)C1 (centres undefined),i,1.6,.,.,
C=CCN(c1nc(C)cc(OC)n1)S(=O)(=O)c1ccccc1,i,.,55%*,72%*,
Cc1ccc(SCC(=O)Nc2nnc(-c3ccco3)o2)cc1,i,5.6*,.,.,CHO-K1 ctr=-2;KCNQ1 pot spec=-16;KCNQ2 pot conf=-20;Kir2-1 sel=-43
Cc1nc(N2CCN(C)CC2)c2c(C)c(C(=O)Nc3ccc(C)c(F)c3)sc2n1,i,.,64%*,i,
CCN(CC)S(=O)(=O)c1ccc(N2CCOCC2)c(NC(=O)c2cccc3ccccc23)c1,i,.,.,.,
O=c1[nH]c(CSc2ncnc3sc(-c4ccccc4)cc23)nc2ccccc12,i,1.1,.,.,
COc1ccc(N2CCN(C(=O)c3cc(C)oc3C)CC2)cc1,i,0.51,.,.,
O=C1CN(C(=O)C2CCC(=O)N(CCc3ccc(Cl)cc3)C2)CCN1 (centres undefined),i,.,.,.,
COCC(=O)NC(c1ccccc1)c1ccccc1,i,8*,i,i,CHO-K1 ctr=-19;KCNQ1 pot spec=-33;KCNQ2 pot conf=-15;Kir2-1 sel=-36
CC(=O)NC1C(OC(=O)/C=C/c2ccccc2)OC(COC(C)=O)C(OC(C)=O)C1OC(C)=O (centres undefined),i,.,.,.,
Cc1ccc(S(=O)(=O)CCCS(=O)(=O)c2ccc(C)cc2)cc1,i,.,67%*,i,
CC(=O)OC1=C(C#N)Cn2ccc3cccc1c32,i,1.9,55%*,i,
COC(=O)CSc1nc(C2CC2)cc(C(F)(F)F)c1C#N,i,0.01,.,.,
Cc1c(C(=O)NC2CCCc3ccccc32)cccc1[N+](=O)[O-] (centres undefined),i,.,.,.,
COc1ccc(C(=O)Nc2cccc(C)c2)cc1S(=O)(=O)N1CCOCC1,i,0.04,.,.,
O=C(NCCc1ccc(Cl)cc1)C1(c2ccccc2)CC1,i,.,34%*,i,
Cc1cc(C)n(-c2ccc(C(=O)NCc3ccc(F)cc3)cc2)n1,i,1.1,22%*,i,
CCCC(=O)NC(Nc1ccccc1F)C(Cl)(Cl)Cl (centres undefined),i,0.26,58%*,62%*,
O=C(COC(=O)c1ncc(Cl)c(Cl)c1Cl)NC(=O)c1ccccc1,i,.,.,.,
Cc1ccccc1OC(C)C(=O)NCCC1=CCCCC1 (centres undefined),-5.9*,-5.9,38%*,i,
CCc1ncc(CN2CCCCC2C(=O)Nc2ccc(Oc3ccccc3)nc2)cn1 (centres undefined),i,0.05,.,.,
COC(=O)c1cccc(Nc2ncnc3ccc(C)cc23)c1,i,.,.,.,
O=C(COc1ccc(C(=O)NCC2CCCO2)cc1)Nc1cccc(C(F)(F)F)c1 (centres undefined),i,.,.,.,

# Source: PubChem BioAssay (Johns Hopkins Ion Channel Center)
